# Test results published in PubChem BioAssay (NCI).
# The panel holds about 83,000 compounds, 20% with a hit somewhere; the sample as a whole holds those more often.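 Single-concentration screen, 48 h exposure, 96-well plates. Endpoint: percent growth. Below 10 = active.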 Unmarked numbers belong to inactive results. Active and inactive are the calls of the source.
# What was measured:
# Assay in all cases: NCI-60 one-dose screen, 48 h (100 = growth as untreated, 0 = no growth, -100 = all killed)
# Conditions in all cases: 10 µM
# [1] = tested on: NCI-H23 lung
# [2] = tested on: NCI-H226 lung
# [3] = tested on: NCI-H322M lung
# [4] = tested on: HOP-62 NSCLC
# [5] = tested on: NCI-H460 lung
# [6] = tested on: HOP-92 NSCLC
# [7] = tested on: NCI-H522 lung
# [8] = tested on: A549/ATCC NSCLC
# [9] = tested on: 786-0 renal
# [10] = tested on: COLO 205 colon
# [11] = tested on: DU-145 prostate
# [12] = tested on: K-562 leukemia
# [13] = tested on: MALME-3M melanoma
# [14] = tested on: MDA-MB-231 breast
# [15] = tested on: SF-268 CNS
# [16] = tested on: SF-295 CNS
# [17] = tested on: SF-539 CNS
# [18] = tested on: UACC-257 melanoma
# [19] = tested on: M14 melanoma
# [20] = tested on: RXF 393 renal
SMILES,growth [1],growth [2],growth [3],growth [4],growth [5],growth [6],growth [7],growth [8] [%],growth [9],growth [10],growth [11],growth [12],growth [13],growth [14],growth [15],growth [16],growth [17],growth [18],growth [19],growth [20]
COc1ccc2[nH]cc(/C=N/Nc3ccc(Br)cn3)c2c1,36.6%,40%,43.8%,45.8%,16.2%,-24.5% (active),38.5%,23,-3.93% (active),37.4%,40.7%,9.92% (active),63.9%,6.27% (active),21%,17.4%,18.8%,52.6%,8.66% (active),
CN1CCc2c(sc3ncnc(N/N=C/c4cn(-c5ccccc5)nc4-c4ccc(Cl)cc4)c23)C1,-20.6% (active),33.1%,28.7%,29.8%,1.06% (active),45.7%,3.5% (active),26.3,25.3%,-30.1% (active),31.4%,9.51% (active),17.8%,4.63% (active),30.7%,21.6%,7.13% (active),8.67% (active),16.6%,
O=C(N/N=C/c1ccc(B(O)O)o1)c1[nH]c2ccc(Br)cc2c1-c1ccccc1,24%,38.2%,61.2%,44.3%,11%,58.9%,-51% (active),31.1,41.6%,-43.2% (active),40.9%,7.21% (active),61.1%,28.1%,51.1%,-8.66% (active),-33.4% (active),63.4%,20.1%,1.27% (active)
O=C1N/C(=N\c2nccs2)S/C1=C\c1cccs1,38.1%,19.9%,45.2%,33.6%,14.7%,68%,21.2%,26.8,43.2%,29%,53.2%,20.1%,28.9%,47.6%,44.7%,13.4%,21.8%,49.6%,9.09% (active),
Cc1ccc(/C(CSc2nnc(-c3c[nH]c4ccccc34)n2-c2ccccc2)=N/O)cc1,53.3%,-41.1% (active),-42.4% (active),-56.6% (active),1.99% (active),-5.5% (active),23.8%,18.4,2.17% (active),12.4%,-60.2% (active),1.59% (active),16.7%,-82.1% (active),-60.1% (active),-49.9% (active),10.1%,35.7%,-64.4% (active),
O=C(c1ccc(Cl)cc1)C1[C@H](c2ccccc2Br)[C@@H](c2ccccc2)NC12C(=O)Nc1ccc(Cl)cc12 (stereo partly specified),-22.3% (active),18.9%,44.7%,38.9%,-13.5% (active),23%,3.07% (active),19.8,17.6%,8.59% (active),29.1%,7.94% (active),51.8%,5.9% (active),23.4%,15.2%,39.7%,42.5%,25.2%,-33.7% (active)
Cc1cc(C)nc(NS(=O)(=O)c2ccc(N/C(N)=N/c3nccc(-c4ccccc4)n3)cc2)n1,57.1%,49.6%,75.6%,70.3%,76.3%,43.6%,76.2%,63,72.1%,91.1%,88.8%,49.3%,63.3%,59.4%,82%,52.2%,70%,94%,88.4%,
CCOC(=O)C1NN(c2ccc(S(N)(=O)=O)cc2)c2nc3nc(-c4cccs4)cc(-c4cccs4)c3c(=O)n21 (stereo unspecified),96.6%,5.85% (active),99.7%,109%,77.6%,61.5%,77.2%,90.9,78.7%,81.1%,91.6%,83.3%,86.1%,88.8%,75%,78.5%,63.1%,109%,74%,51.6%
O=c1c2ccccc2nc(COc2ccccc2)n1/N=C/c1ccc(N2CCCC2)cc1,85%,105%,91.2%,108%,105%,75.5%,81.7%,92.2,92.8%,142%,94.7%,73.4%,115%,89.2%,115%,94.2%,93.6%,108%,101%,
O=C(Cn1nc(-c2ccccc2)ccc1=O)NN1C(=O)c2ccccc2C1=O,105%,101%,117%,102%,99.7%,125%,77.5%,108,103%,131%,105%,99.8%,90.1%,100%,97.9%,96.5%,91.2%,113%,107%,
Cc1ccc(-c2ccc(SCC(=O)Nc3ccc(S(N)(=O)=O)cc3Br)nn2)cc1,27.3%,22.6%,36%,14.1%,8.44% (active),-31.6% (active),47.2%,15.8,16.4%,33.1%,21.5%,72.4%,29%,1.3% (active),45.9%,21.6%,13.3%,77.9%,69.5%,
O=C1NC(=NC23CC4CC(CC(C4)C2)C3)N/C1=C\c1ccc2ncsc2c1,-10.3% (active),-4% (active),4.94% (active),9.31% (active),7.74% (active),5.85% (active),-7.87% (active),16.5,16.1%,-29.6% (active),6.29% (active),10.5%,2.66% (active),-8.83% (active),-11.5% (active),13%,-23.9% (active),26.7%,42%,-63.6% (active)
C/C(=N\N=C\c1ccc(N(C)C)cc1)c1ccc2c(c1)Nc1ccccc1S2,31.4%,16.8%,79.5%,62.2%,25%,59.5%,48.5%,50.5,67.5%,60.4%,62%,28.2%,49.9%,52%,62.8%,24.6%,52.8%,64.9%,67.7%,
N#Cc1c(NC(=O)c2ccc(C(F)(F)F)cc2)sc2c1CCC(O)=C2,23.9%,46.9%,46.1%,26.3%,14.6%,38.7%,1.61% (active),34.7,53.3%,60.9%,38.5%,8.86% (active),23.2%,13.5%,43.3%,17.5%,3.2% (active),36%,13%,14.6%
O=C1Nc2ccc(Cl)cc2/C1=C/c1cccc(OCc2ccccn2)c1,15.4%,-21.3% (active),40.1%,52.1%,-16.2% (active),-6.11% (active),-75.5% (active),40.1,-14.4% (active),-45.9% (active),6.01% (active),0.86% (active),-51.9% (active),-50.8% (active),4.23% (active),-42.4% (active),-64.4% (active),-0.118% (active),-50.5% (active),-31.4% (active)
C=C1CCC2C3(C)COC(c4c(F)cccc4F)OC3CCC2(C)C1CC(O)C1=CCOC1=O (stereo unspecified),83.5%,79.3%,108%,86%,89.2%,55.4%,-33.8% (active),71.9,19.1%,42.4%,68.1%,21.4%,96.3%,91.1%,98.5%,79.4%,57%,74.1%,53.9%,66.1%
